The test system of experiment [1] is Plasmodium falciparum Sir2 (PF13_0152, Sir2A). In words: pfSir2 binders on small-molecule microarrays, primary screen, biochemical, small-molecule microarray, 635 nm fluorescence (AID 1098).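 Note: score merges spot fluorescence intensity with its signal-to-noise ratio.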 To be noted: small-molecule microarray binding, fluorescence 635 nm; higher = more signal.
A short description of experiment [2]: small-molecule microarray binders of probe aDKK1, primary screen, biochemical, biotinylated probe, 635/667 nm fluorescence (AID 1099).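 Note: score merges 667nm spot fluorescence with signal to noise across triplicate slides.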 The settings on record: higher = more signal.
The nature of experiment [3]: small-molecule microarray binders of probe aCHRDL2, primary screen, biochemical, biotinylated probe, 635/667 nm fluorescence (AID 1100). To be noted: higher = more signal.
The nature of experiment [4]: splicing luciferase reporter signal modulators, primary screen, spliceosome inhibition project, cell-based, HEK293, splice +/- reporter (AID 1101).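 Note: HEK293 cells carrying a splicing-competent luciferase reporter gene; test concentration not given here.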 To be noted: luminescence, 24 h, higher = more signal, called active from +8 up or from −8 down. A general note: A reporter such as luciferase makes a cellular process visible.
Experiment [5] deals with Fibroblast growth factor 10 (Homo sapiens) (UniProt O15520). In words: FGF10 binders on small-molecule microarrays, primary screen, biochemical, small-molecule microarray, 635 nm fluorescence (AID 1102). To be noted: FGF10 binding, fluorescence 635 nm, higher = more signal.
The subject of experiment [6] is glycogen synthase kinase-3 (GSK3A per assay name; protocol says GSK3B). In words: GSK3 binders on small-molecule microarrays, primary screen, biochemical, small-molecule microarray, 635 nm fluorescence, GSK3A (AID 1103). Note: the record names both GSK3A and GSK3B. The settings on record: small-molecule microarray binding, fluorescence 635 nm; higher = more signal.
Experiment [7] addresses Epidermal growth factor receptor (Homo sapiens) (UniProt P00533). Kind of experiment: EGFR binders on small-molecule microarrays, primary screen, biochemical, small-molecule microarray, 635 nm fluorescence (AID 1104).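 Note: score merges 667 nm emission intensity with spot signal to noise over triplicate slides.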 The settings on record: EGFR binding, higher = more signal.
In experiment [8] the target is Follistatin-related protein 3 (Homo sapiens) (UniProt O95633). In words: FSTL3 binders on small-molecule microarrays, primary screen, biochemical, small-molecule microarray, 635 nm fluorescence (AID 1105).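 Note: score merges emission near 667 nm and signal to noise per printed spot across three slides.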 The settings on record: FSTL3 binding, higher = more signal.
Experiment [9] deals with Dickkopf-related protein 1 (Homo sapiens) (UniProt O94907). Kind of experiment: DKK1 binders on small-molecule microarrays, primary screen, biochemical, small-molecule microarray, 635 nm fluorescence scan (AID 1106).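 Note: score merges emission near 667 nm with signal to noise over three replicate slides.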 To be noted: DKK1 binding, higher = more signal.
Experiment [10] deals with Inhibin beta A chain (activin A). Kind of experiment: INHBA (activin A) binders on microarrays, primary screen, biochemical, small-molecule microarray, 635 nm fluorescence scan (AID 1107).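 Note: mouse activin A protein probed at 4.33 µg/mL on printed slides; score merges bound-protein fluorescence near 667 nm with spot signal-to-noise.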 The settings on record: small-molecule microarray binding, higher = more signal.
Experiment [11] has as its system Human papillomavirus type 1a protein E7 (residues 44-93). In words: HPV1a E7 fragment binders on microarrays, primary screen, biochemical, small-molecule microarray, residues 44-93, 635 nm fluorescence (AID 1108).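 Note: E7 fragment applied at 1 µg/mL in TBST for 1 h at 4 C; score combines spot fluorescence with its signal to noise ratio.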 To be noted: small-molecule microarray binding, fluorescence 635 nm; higher = more signal.
Experiment [12] is described as follows: modulators of HCV replicon luciferase signal, primary screen, HCV replication inhibitor project, Huh7 cells, luciferase reporter (AID 1109).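 Note: huh7 hepatoma cells harbouring a luciferase neomycin HCV replicon reporter; luciferase luminescence as measure of HCV replicon replication; test concentration not given here.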 To be noted: 48 h, higher = more signal. In general terms: In antiviral work, replicon cells carry a viral genome segment that copies itself.
The target in experiment [13] is Left-right determination factor 2 (Homo sapiens) (UniProt O00292). In words: LEFTY2 binders on small-molecule microarrays, primary screen, biochemical, small-molecule microarray, 635 nm fluorescence scan (AID 1110). To be noted: LEFTY2 binding, higher = more signal.
Experiment [14] concerns the target Calmodulin-1 (Homo sapiens) (UniProt P0DP23). Kind of experiment: CALM1 binders on microarrays, EGTA buffer, profiling panel, biochemical, small-molecule microarray, Cy5-labelled CALM1 (AID 1111).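 Note: labelled calmodulin applied in Tris saline Tween buffer holding calcium plus EGTA and DTT.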 To be noted: Cy5-CALM1 binding fluorescence, higher = more signal.
Experiment [15] shares this target. Kind of experiment: calcium-bound CALM1 binders on microarrays, profiling panel, artefact control for SMM control-protein annotation, biochemical, small-molecule microarray, Cy5-labelled CALM1, plus calcium (AID 1112).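 Note: score merges spot fluorescence with signal to noise from triplicate slides.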 To be noted: Cy5-CALM1 binding fluorescence, higher = more signal.
Experiment [16] is described as follows: small-molecule microarray binders of probe aWnt5a, primary screen, biochemical, biotinylated probe, 635/667 nm fluorescence (AID 1113).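 Note: score merges 667 nm fluorescence intensity with signal-to-noise per printed feature.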 The settings on record: higher = more signal.
Experiment [17] can be described thus: small-molecule microarray binders of probe aShh, primary screen, biochemical, biotinylated probe, 635/667 nm fluorescence (AID 1114).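 Note: probe is biotin-labelled aShh protein from a stem cell growth factor screen; measures binding of labelled protein to compounds printed on the slide; score merges feature fluorescence at 667 nm with signal-to-noise.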 The settings on record: higher = more signal.
Experiment [18] can be described thus: small-molecule microarray binders of probe aNog, primary screen, biochemical, biotinylated probe, 635/667 nm fluorescence (AID 1115).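 Note: probe is biotinylated aNog protein used at 0.15 µg/mL for 1 h at 4 C; z-score combines 667 nm fluorescence of each spot with its signal to noise.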 The settings on record: higher = more signal.
For experiment [19], the target named is Torsin-1A-interacting protein 1 (Homo sapiens) (UniProt Q5JTV8). Kind of experiment: LAP1 binders from COS7 cell lysate, primary screen, small-molecule microarray, 635/667 nm fluorescence (AID 1116). The settings on record: COS7-hLAP1 lysate binding, 635 nm fluorescence, higher = more signal.
Experiment [20] addresses Alpha-bungarotoxin (Bungarus multicinctus) (UniProt P60615). In words: alpha-bungarotoxin binders on microarray, profiling panel, artefact control for SMM control protein annotation, biochemical, small-molecule microarray, Alexa647 label, 635/667 nm fluorescence (AID 1117). The settings on record: alpha-BTX-A647 binding fluorescence, higher = more signal.

The results in this text go back to PubChem BioAssay.

Molecules are shown by their SMILES. Active and inactive are the calls of the source.

Chain of Alpha-bungarotoxin (Bungarus multicinctus) (P60615 whole entry, looked up): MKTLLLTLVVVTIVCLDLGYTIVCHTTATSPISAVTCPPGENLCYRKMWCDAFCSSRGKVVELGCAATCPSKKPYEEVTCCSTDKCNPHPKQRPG
Chain of Left-right determination factor 2 (Homo sapiens) (O00292 whole entry, looked up): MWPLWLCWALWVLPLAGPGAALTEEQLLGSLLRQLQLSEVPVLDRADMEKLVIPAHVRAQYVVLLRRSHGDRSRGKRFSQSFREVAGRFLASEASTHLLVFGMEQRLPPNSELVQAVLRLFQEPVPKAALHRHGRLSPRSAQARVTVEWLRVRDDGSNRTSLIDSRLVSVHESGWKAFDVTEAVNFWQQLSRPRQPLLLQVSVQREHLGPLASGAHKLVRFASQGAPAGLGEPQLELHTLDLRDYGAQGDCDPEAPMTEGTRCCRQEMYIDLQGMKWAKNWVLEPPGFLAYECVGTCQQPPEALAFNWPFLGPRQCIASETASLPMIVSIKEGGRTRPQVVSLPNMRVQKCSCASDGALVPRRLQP
Chain of Follistatin-related protein 3 (Homo sapiens) (O95633 whole entry, looked up): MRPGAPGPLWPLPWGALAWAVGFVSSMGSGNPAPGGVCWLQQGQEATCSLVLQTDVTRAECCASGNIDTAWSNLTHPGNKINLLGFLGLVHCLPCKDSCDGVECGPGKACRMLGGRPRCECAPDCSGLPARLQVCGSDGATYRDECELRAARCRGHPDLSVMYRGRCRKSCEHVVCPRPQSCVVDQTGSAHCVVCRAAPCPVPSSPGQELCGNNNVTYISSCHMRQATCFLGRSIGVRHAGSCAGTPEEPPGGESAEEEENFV
Chain of Fibroblast growth factor 10 (Homo sapiens) (O15520 whole entry, looked up): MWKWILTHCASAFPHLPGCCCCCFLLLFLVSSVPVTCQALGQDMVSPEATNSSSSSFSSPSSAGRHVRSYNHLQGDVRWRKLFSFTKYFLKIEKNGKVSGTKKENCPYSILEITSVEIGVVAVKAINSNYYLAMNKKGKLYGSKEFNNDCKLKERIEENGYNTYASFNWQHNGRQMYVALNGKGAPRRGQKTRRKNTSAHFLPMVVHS
Chain of Epidermal growth factor receptor (Homo sapiens) (P00533 whole entry, looked up): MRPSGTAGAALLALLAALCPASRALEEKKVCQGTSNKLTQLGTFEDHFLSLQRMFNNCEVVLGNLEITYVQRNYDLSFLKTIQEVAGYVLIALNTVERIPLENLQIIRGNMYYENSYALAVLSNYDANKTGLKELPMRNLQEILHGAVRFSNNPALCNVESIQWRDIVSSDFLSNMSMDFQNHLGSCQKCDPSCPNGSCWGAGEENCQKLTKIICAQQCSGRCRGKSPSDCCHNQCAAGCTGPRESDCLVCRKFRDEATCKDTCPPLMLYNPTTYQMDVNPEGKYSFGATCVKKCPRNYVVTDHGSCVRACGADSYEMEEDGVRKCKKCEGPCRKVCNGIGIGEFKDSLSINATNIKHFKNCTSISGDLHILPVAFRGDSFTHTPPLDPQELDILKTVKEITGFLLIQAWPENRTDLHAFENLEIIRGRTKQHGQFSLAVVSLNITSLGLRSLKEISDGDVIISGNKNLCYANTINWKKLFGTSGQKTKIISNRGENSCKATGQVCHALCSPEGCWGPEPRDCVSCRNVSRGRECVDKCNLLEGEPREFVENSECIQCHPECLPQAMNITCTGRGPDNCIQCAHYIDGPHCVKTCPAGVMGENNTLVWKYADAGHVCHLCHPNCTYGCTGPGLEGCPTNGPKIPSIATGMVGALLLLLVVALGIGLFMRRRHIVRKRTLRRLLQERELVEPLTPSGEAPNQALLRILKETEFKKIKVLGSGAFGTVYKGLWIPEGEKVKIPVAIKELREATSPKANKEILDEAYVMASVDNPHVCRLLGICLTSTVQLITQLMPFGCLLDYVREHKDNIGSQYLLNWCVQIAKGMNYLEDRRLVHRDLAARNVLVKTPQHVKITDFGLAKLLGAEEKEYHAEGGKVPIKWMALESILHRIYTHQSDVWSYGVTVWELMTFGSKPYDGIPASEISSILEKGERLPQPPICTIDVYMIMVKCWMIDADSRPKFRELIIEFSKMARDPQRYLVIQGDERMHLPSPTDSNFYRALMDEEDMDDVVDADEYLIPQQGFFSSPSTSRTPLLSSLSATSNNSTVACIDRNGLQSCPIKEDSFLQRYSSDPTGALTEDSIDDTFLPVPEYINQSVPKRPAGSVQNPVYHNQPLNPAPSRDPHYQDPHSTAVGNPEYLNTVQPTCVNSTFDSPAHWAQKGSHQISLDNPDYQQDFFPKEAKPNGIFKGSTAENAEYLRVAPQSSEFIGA
Chain of Dickkopf-related protein 1 (Homo sapiens) (O94907 whole entry, looked up): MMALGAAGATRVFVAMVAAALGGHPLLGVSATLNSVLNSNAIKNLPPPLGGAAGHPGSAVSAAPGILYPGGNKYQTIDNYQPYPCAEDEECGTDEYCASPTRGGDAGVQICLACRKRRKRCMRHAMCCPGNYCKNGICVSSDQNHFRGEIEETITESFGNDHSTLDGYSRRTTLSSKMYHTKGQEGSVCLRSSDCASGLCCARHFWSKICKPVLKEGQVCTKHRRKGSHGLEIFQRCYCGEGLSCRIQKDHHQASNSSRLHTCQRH
Chain of Torsin-1A-interacting protein 1 (Homo sapiens) (Q5JTV8 whole entry, looked up): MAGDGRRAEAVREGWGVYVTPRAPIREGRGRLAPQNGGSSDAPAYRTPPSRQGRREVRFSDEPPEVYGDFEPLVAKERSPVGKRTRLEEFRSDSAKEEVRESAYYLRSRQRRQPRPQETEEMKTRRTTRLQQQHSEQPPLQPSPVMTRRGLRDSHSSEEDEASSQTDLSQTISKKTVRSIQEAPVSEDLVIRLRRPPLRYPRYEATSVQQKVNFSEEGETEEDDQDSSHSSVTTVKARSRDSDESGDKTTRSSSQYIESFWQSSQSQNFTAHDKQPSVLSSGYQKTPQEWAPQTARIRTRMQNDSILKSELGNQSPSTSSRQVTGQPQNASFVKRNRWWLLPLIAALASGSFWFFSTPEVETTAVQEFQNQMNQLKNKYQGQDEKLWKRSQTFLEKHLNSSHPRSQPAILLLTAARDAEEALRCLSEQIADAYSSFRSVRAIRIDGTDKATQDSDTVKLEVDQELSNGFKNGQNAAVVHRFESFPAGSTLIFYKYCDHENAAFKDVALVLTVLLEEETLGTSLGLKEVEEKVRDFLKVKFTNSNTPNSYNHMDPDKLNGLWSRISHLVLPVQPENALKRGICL

With `CCOC(=O)C1=CC[C@@H](c2ccccc2)N(S(=O)(=O)c2ccc(C)cc2)[C@H]1C(=O)OCC`, the composite z-score in experiment [1] was -0.0664; in experiment [2] it was 0.955; in experiment [3], 1.02; in experiment [5] it was 0.605; in experiment [6] it was 1.13; in experiment [7], 0.117. Besides, the composite z-score is 0.533 in experiment [8]; -0.249 in experiment [9]; 1.04 in experiment [10]; 0.841 in experiment [11]; -0.0319 in experiment [13]; 0.784 in [14]. Besides, the composite z-score worked out at 0.289 in [15]; 0.177 in experiment [16]; 0.77 in [17]; 0.137 in experiment [18]; 0.962 in experiment [19]; 0.384 in experiment [20]. For the same compound, the z-score in [4] is -0.287 (inactive); in [12], -3.08.

Take `COCCOC(=O)N1C(=O)[C@@]2(c3cc(C#CCNC(N)=O)ccc31)[C@H](c1ccccc1OCCO)N1[C@H](c3ccccc3)[C@H](c3ccccc3)OC(=O)[C@H]1[C@@H]2C(N)=O`: the composite z-score was determined as 0.806 in experiment [1]; 0.117 in [2]; 0.106 in [3]; 0.848 in experiment [5]; 0.786 in [6]; 0.528 in experiment [7]. In addition, the composite z-score was 1.26 in [8]; 0.439 in experiment [9]; 0.719 in experiment [10]; 1.18 in experiment [11]; 0.54 in [13]; 0.451 in [14]. Also, the composite z-score in experiment [15] is 0.664; in experiment [16], 0.0253; in experiment [17] it was -0.229; in experiment [18], -0.314; in [19], -0.0837; in experiment [20] it was 1.18. Moreover, the z-score is -0.265 (inactive) in [4] and -0.733 in experiment [12].

For the compound `O=C1O[C@@H](c2ccccc2)[C@@H](c2ccccc2)N2[C@@H](c3ccc(O)cc3)[C@]3(C(=O)Nc4ccc(C#CC5=CCCCC5)cc43)[C@@H](C(=O)O)[C@H]12`, the composite z-score in [1] turned out to be 1.14; in [2] it was 0.799; in experiment [3], 0.999; in experiment [5], 0.277; in experiment [6], 0.653; in experiment [7], 0.035. The composite z-score in experiment [8] amounted to 0.545; in [9], 0.0526; in experiment [10], 1.19; in [11], 0.2; in experiment [13], 0.0765; in [14], 2.02. Besides, the composite z-score in experiment [15] is 0.999; in [16], -0.0077; in experiment [17], 0.123; in experiment [18] it was 0.413; in [19], 1.55; in experiment [20], 1.17. For the same compound, the z-score in [4] was -1.05 (inactive); in experiment [12], 0.0664.

On to `Cc1c(NC(=O)CC#N)c(=O)n(-c2ccccc2)n1C`, for which the composite z-score was 0.345 in [1]; -0.274 in experiment [2]; -0.47 in experiment [3]; 0.118 in experiment [5]; 0.526 in [6]; 0.322 in experiment [7]. Besides, the composite z-score is 0.367 in experiment [8]; 0.273 in experiment [9]; -0.256 in experiment [10]; 0.371 in experiment [11]; 0.364 in experiment [13]; 0.121 in experiment [14]. For the same compound, the composite z-score in [15] was -0.235; in experiment [16], -0.0944; in [17] it was 0.253; in [18], -0.434; in [19], 0.292; in experiment [20], 1.08. Also, the z-score in experiment [4] was 0.933 (inactive); in experiment [12] it was -0.27.

For `O=C(CS)NCCCCCCNC(=O)[C@H]1C[C@H]2C(=O)N3CCC[C@H]3C(=O)N2[C@H]1c1cccc(OCCO)c1`, the composite z-score in experiment [1] was 1.86; in experiment [2] it was -0.037; in [3] it was -0.109; in [5], 1.08; in [6] it was 1.34; in experiment [7] it was 0.543. Further, the composite z-score worked out at 0.575 in [8]; 0.904 in experiment [9]; 0.683 in [10]; 1.36 in experiment [11]; 0.36 in experiment [13]; 0.803 in experiment [14]. The composite z-score in [15] is 0.0685; in experiment [16], -0.0236; in experiment [17], 0.251; in experiment [18], -0.353; in [19], 0.557; in [20], 0.383. Moreover, the z-score was 0.5 (inactive) in [4] and -0.36 in [12].

For `COCCOC(=O)N1C(=O)[C@@]2(c3cc(C#CC4=CCCCC4)ccc31)[C@H](C(=O)N1CCc3cc(OC)c(OC)cc3C1)[C@H]1C(=O)O[C@H](c3ccccc3)[C@H](c3ccccc3)N1[C@@H]2c1ccccc1OCCO`, the composite z-score was 0.763 in experiment [1]; -0.0567 in [2]; 0.185 in experiment [3]; 0.964 in experiment [5]; 1.2 in [6]; 0.501 in experiment [7]. Moreover, the composite z-score in [8] worked out at 1; in experiment [9] it was 0.406; in [10], 0.59; in experiment [11], 0.899; in experiment [13] it was 0.546; in [14], 0.805. Besides, the composite z-score is 0.512 in [15]; -0.107 in [16]; -0.153 in experiment [17]; 0.365 in experiment [18]; 0.261 in experiment [19]; 0.917 in [20]. Besides, the z-score in experiment [4] was -0.176 (inactive); in experiment [12], -1.35.
